Measurements as given in PubChem BioAssay (NCI).
About 83,000 compounds went through this panel and 20% of them were active in at least one assay; those are over-represented in the sample as a whole.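 Interpretation: 100, growth as untreated; towards 0, rising growth inhibition; 0, no net growth; 0 to -100, cell death. Compounds scoring below 10 were considered active.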 A number with no mark means an inactive call. The source made the active and inactive calls.

How the values were obtained:
Assay in all cases: NCI-60 one-dose screen, 48 h (100 = growth as untreated, 0 = no growth, -100 = all killed)
Conditions in all cases: 10 µM unless noted
DU-145 prostate = system: DU-145 prostate
K-562 leukemia = system: K-562 leukemia
MALME-3M melanoma = system: MALME-3M melanoma
MDA-MB-231 breast = system: MDA-MB-231 breast
RXF 393 renal = system: RXF 393 renal
SF-268 CNS = system: SF-268 CNS
SF-295 CNS = system: SF-295 CNS
SF-539 CNS = system: SF-539 CNS
UACC-257 melanoma = system: UACC-257 melanoma
M14 melanoma = system: M14 melanoma
HCT-15 colon = system: HCT-15 colon
HT29 colon = system: HT29 colon
SNB-75 CNS = system: SNB-75 CNS
SNB-19 CNS = system: SNB-19 CNS
U251 CNS = system: U251 CNS
PC-3 prostate = system: PC-3 prostate
SK-MEL-5 melanoma = system: SK-MEL-5 melanoma
UACC-62 melanoma = system: UACC-62 melanoma
LOX IMVI melanoma = system: LOX IMVI melanoma
SK-MEL-28 melanoma = system: SK-MEL-28 melanoma

Row | SMILES | growth (DU-145 prostate) | growth (K-562 leukemia) | growth (MALME-3M melanoma) | growth (MDA-MB-231 breast) | growth (RXF 393 renal) | growth (SF-268 CNS) | growth (SF-295 CNS) | growth (SF-539 CNS) | growth (UACC-257 melanoma) | growth (M14 melanoma) | growth (HCT-15 colon) | growth (HT29 colon) | growth (SNB-75 CNS) | growth (SNB-19 CNS) | growth (U251 CNS) | growth (PC-3 prostate) | growth (SK-MEL-5 melanoma) | growth (UACC-62 melanoma) | growth (LOX IMVI melanoma) | growth (SK-MEL-28 melanoma)
1 | COC1=CC(=O)C[C@@H](C)[C@]12Oc1c(Cl)c(OC)cc(OC)c1C2=O | 105% | 32.9% | 85.2% | 84.1% | 86.8% | 93.5% | 96.8% | 104% | 84.5% | 66.3% | 76.9% | 104% | 67.8% | 95.7% | 92.1% | 87.5% | 84.3% | 73.3% | 80.8% | 85.7%
2 | CCCCn1c(=O)c2c(nc(NCCc3ccc(O)c(O)c3)n2CCC)n(CCCC)c1=O | 74.8% | 37.7% | 101% | 58.6% | 66.3% | 74.6% | 94.7% | 87.7% | 89.6% | 75.9% | 39.4% | 70.9% | 68.8% | 92.3% | 77.2% | 43.9% | 83.1% | 86.2% | 57.4% | 86.9%
3 | COc1ccc(-c2cc(-c3cc(OC)ccc3OC)nc(SCC(=O)c3ccccc3)c2C#N)cc1 | 106% | 105% | 88.9% | 94.4% | 97.2% | 99% | 104% | 94.8% | 101% | 98.1% | 109% | 95% | 68% | 107% | 90.4% | 88.3% | 98.8% | 78.4% | 92.1% | 103%
4 | O=C(CSc1nnc(-c2ccc(NC(=O)c3cccnc3)cc2)o1)Nc1cccc(Br)c1 | 102% | 66.3% | 93.1% | 93% | 111% | 102% | 87.2% | 70.6% | 102% | 101% | 90.6% | 107% | 72.1% | 62.9% | 68.7% | 82.8% | 92.9% | 104% | 93.6% | 110%
5 | NC(N)=NN=C(c1ccccc1)c1ccccc1 | 22.8% | 21.7% | 48.8% | 59.6% | -28.4% (active) | 46.1% | 43% | 19.3% | 64.4% | -6.76% (active) | 30.9% | 11.7% | -7.05% (active) | 47% | 32.1% | 23.8% | 3.67% (active) | 54.8% | 30.8% | 43.1%
6 | COc1cc(/C=C2\C(=O)ON=C2C)cc(OC)c1OC | 108% | 95% | 102% | 98.3% | 114% | 95.7% | 100% | 94.7% | 103% | 96% | 102% | 103% | 80.4% | 95.6% | 100% | 97.3% | 101% | 97% | 96.2% | 103%
7 | CCN(CC)c1ccc2nc3c4ccccc4c(=NC(=O)c4ccccc4-c4c5ccc(N(CC)CC)cc5[o+]c5cc(N(CC)CC)ccc45)cc-3oc2c1 | -89.4% (active) | -85.7% (active) | 54.9% | 52.8% | 61.6% | 60.5% | -50.3% (active) | 67% | 49.7% | -3.37% (active) | 6.13% (active) | 1.92% (active) | 67.7% | -22.3% (active) | 20.5% | 12.1% | -69.8% (active) | 67.5% | -30.4% (active) | 97.4%
8 | Cc1ccc(-n2nc3c(c(C#N)c2=O)CC(c2ccccc2Cl)C([N+](=O)[O-])=C3O)cc1 (stereo not given) | 107% | 81.7% | 101% | 82.4% | 101% | 90% | 101% | 99.8% | 102% | 99.6% | 61.3% | 118% | 75.1% | 97.1% | 90% | 66.6% | 75% | 84.3% | 81.4% | 106%
